Measured values as given in PubChem BioAssay (NCI).
The panel holds about 83,000 compounds, 20% with a hit somewhere; the sample as a whole holds those more often.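 For each line, cells grew in 96-well plates with the test compound present at a single concentration for 48 hours.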 Calls of active or inactive are those of the source.

Tested on: OVCAR-4 ovarian
Test: NCI-60 one-dose screen, 48 h (100 = growth as untreated, 0 = no growth, -100 = all killed)
Settings: 10 µM unless noted
Method: Growth inhibition of the OVCAR-4 human tumor cell line is measured as a screen for anti-cancer activity. Cells are grown in 96 well plates and exposed to the test compound for 48 hours. Compounds are tested at a single concentration, which is 10^-5 M for most compounds. The reported endpoint is percent growth (GI% or GIPRCNT), where numbers from 0 - 100% represent growth inhibition, and numbers from -100% - 0 represent cell death. For example, a value of 40 represents 60% growth inhibition. A value of 0 means no net growth occurred over the course of the experiment. A value of -40 indicates 40% of cells at the beginning of the experiment died by the end of the experiment. A value of -100 means all cells are dead at the end of the experiment.
NCI-60 Human Tumor Cell Lines Screen was performed using the standard one-dose NCI protocol, which is described in more detail at https://dtp.cancer.gov/discovery_development/nci-60/default.htm.
Compounds with GIPRCNT values below 10 were considered active. Activity score was based on GIPRCNT using the following formula: […]
Score is 0 for GIPRCNT values of 100 or above, 50 for GIPRCNT values of 0, and 100 for GIPRCNT values of -100.

Structure (SMILES)	growth
CC/C=C/[C@@H]1C=C[C@@H]2CCC[C@H]2[C@@H]1CC[C@H](O)[C@H](C)N	32.8% (inactive)
NC(=O)CC1(O)C=C(Br)C(=O)C(Br)=C1	34.7% (inactive)
COc1ccc(/C=N/NC(=O)Cn2c(-c3ccc(S(C)(=O)=O)cc3)nc3cc(Cl)ccc32)cc1	55.5% (inactive)
NC(N)=N/N=C/CO	96% (inactive)
O=C(/C=C/c1ccccc1)c1ccc2ccccc2c1	97% (inactive)
CCCN1CCN(c2ccc3nc(-c4ccc5nc(-c6ccc(OCC)c(OCC)c6)[nH]c5c4)[nH]c3c2)CC1	-59.9% (active)
CCCCCCCCCCCCCCCCCC1=NCCN1C(=O)OCCO	28.2% (inactive)
N=C(N)c1ccc(-c2ccc(-c3ccc(Cl)cc3Cl)o2)nc1	22.6% (inactive)
O=C(/C=C/C12c3ccccc3C(c3ccccc31)C1C(=O)NC(=O)C12)c1ccc(Cl)cc1 (stereo not given)	30.4% (inactive)
COc1ccc(OC)c(/C=C2\COc3ccc(O)cc3C2=O)c1	117% (inactive)
C=C(CNCCc1ccc(O)cc1)[C@@H]1CC[C@]2(COC3CCCCO3)CC[C@]3(C)[C@H](CC[C@@H]4[C@@]5(C)CCC(NCCO)C(C)(C)[C@@H]5CC[C@]43C)[C@@H]12 (stereo not given in full)	-91.5% (active)
O=C(Nc1ccc(N2CCCCC2)c(Cl)c1)c1ccc(Br)o1	73% (inactive)
C=C(CNCCc1ccc(O)cc1)[C@@H]1CC[C@]2(COC3CCCCO3)CC[C@]3(C)[C@H](CC[C@@H]4[C@@]5(C)CCC(N)C(C)(C)[C@@H]5CC[C@]43C)[C@@H]12 (stereo not given in full)	-77.5% (active)
C[C@@H]1C(=O)N(C[C@@H](Cc2ccccc2)NC(=O)OCc2ccccc2)[C@]1(Cc1ccccc1)C(=O)OCc1ccccc1	1.48% (active)
CCOC(=O)C(O)C(O)(c1ccccc1)c1ccccc1 (stereo not given)	111% (inactive)
C[C@@H]1C(=O)N(C[C@H](Cc2ccccc2)N(Cc2ccccc2)Cc2ccccc2)[C@]1(Cc1ccccc1)C(=O)OC(C)(C)C	28.8% (inactive)
Cc1ccc(/C=C(\C#N)n2nnc3cc(Cl)c(Cl)cc32)cc1	29.3% (inactive)
CCC(C)NCc1ccccc1 (stereo not given)	109% (inactive)
COc1ccc2c(c1)/C(=C\c1sc(=S)[nH]c1O)C(C(=O)O)=N2	101% (inactive)
COc1ccc(OC)c(/C=C2\COc3ccc(O)c(O)c3C2=O)c1	27.4% (inactive)

Structure (SMILES)	growth
O=C(NCCOCCOCCNc1cccc2c1C(=O)N(C1CCCNC1=O)C2=O)c1cc2c(o1)C(=O)c1ccccc1C2=O (stereo not given)	-98.1% (active)
C=C1c2c(C)nn(-c3ccc(NC(C)=O)cc3)c2N(C)C23CC1C1(C)c4c(C)nn(-c5ccc(NC(C)=O)cc5)c4N(C)C(C)(CC12)C3 (stereo not given)	35% (inactive)
CCN(CC)CCCC(C)NCc1ccccc1 (stereo not given)	105% (inactive)
CC(=[N-])N1CCC[C@@H](Nc2c3ccccc3nc3ccccc23)C1.[Cl][Pt].[NH-]CCC[NH-]	20.4% (inactive)
CC(C)(C)CC(C)(C)Nc1c(-c2ccc(-c3ccccc3)cc2)nc2cnccn12	-26.5% (active)
C=C(C)[C@@H]1CC[C@]2(CN)CC[C@]3(C)[C@H](CC[C@@H]4[C@@]5(C)CCC(N)[C@@](C)(CO)[C@@H]5CC[C@]43C)[C@@H]12 (stereo not given in full)	-4.67% (active)
CN(CCC(=O)/C(=C\c1ccccc1)c1ccc(Cl)cc1)Cc1ccccc1	89.7% (inactive)
CN1C[C@@H](c2ccc(Cl)cc2)[C@]2(NC(=S)N(c3ccccc3)C2=O)[C@@]12C(=O)NC1C=CC(Br)=C[C@H]12 (stereo not given in full)	71.6% (inactive)
C=C1C(=O)O[C@H]2[C@H]1CC/C(COC(=O)/C=C\C(=O)NCc1ccc(Cn3c(=O)sn(CCCI)c3=O)cc1)=C\CC[C@@]1(C)O[C@@H]21	-89.4% (active)
CCN(CC)N=Nc1nn(C(=O)Nc2ccc(Cc3ccccc3)cc2)c2ccc(Cl)cc12	75.7% (inactive)
CCN(CC)CCOc1ccc(/C(=C(\C)c2ccc(F)c(OC)c2)c2ccc(Cl)cc2)cc1	26.6% (inactive)
O=C(O)CC1Sc2ccccc2NC1=O (stereo not given)	128% (inactive)
CCN(CC)CCOC(=O)N1c2ccccc2Sc2ccccc21	101% (inactive)
CS(=O)(=O)c1ccc(N/N=C/c2c(-c3ccc(S(C)(=O)=O)cc3)[nH]c3ccc(F)cc23)cc1	40.2% (inactive)
CO[C@H]1/C=C/O[C@@]2(C)Oc3c(C)c(O)c4c(c3C2=O)C(=O)C(/C=N/N(c2ccccc2)c2ccccc2)=C(NC(=O)/C(C)=C\C=C\[C@H](C)[C@H](O)[C@@H](C)[C@@H](O)[C@@H](C)[C@H](OC(C)=O)[C@@H]1C)C4=O	9.98% (active)
C=C(C=O)[C@@H]1CC=C(C=O)CC1	10.5% (inactive)
Cc1ccc(S(=O)(=O)NN/C(N)=N\S(=O)(=O)c2cc(C)c(Cl)cc2SCc2ccccc2)cc1	89.5% (inactive)
N#Cc1cnn2c(-c3ccc(Cl)cc3)nc(NCCc3ccccc3)nc12	85.7% (inactive)
CCOC(=O)c1sc2ccc(NCc3nc[nH]c3C)cc2c1NC(=O)c1cc(OC)c(OC)c(OC)c1	74% (inactive)
CCCNCC(=O)Nc1ccc(C(=O)OC(C)(C)CC)cc1	118% (inactive)
